# Compound activity (PubChem)
# A selection: hits, their analogues and other compounds. The true share with any hit is near 28%.
# PLK1 PBD inh: inhibitors of human Plk1 polo box domain binding; inhibition, %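 (tested at about 20 µM)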; AID 693; Plk1 PBD phosphopeptide binding, fluorescence polarization; 97,000 compounds, 0.13% hits; P53350; in the data active = inhibition above about 34%, passing the limit was not always enough
# PLK1 inh: PLK1 (human) kinase inhibition; P53350; recombinant PLK1 kinase, TR-FRET peptide phosphorylation; inhibition, % at 10 µM; 97,000 compounds, 0.53% hits; AID 619;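 active = inhibition of 50% or more in the single-concentration screen; inactive = inhibition below 50%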
# CYP2C19 inhib: blocks human cytochrome P450 2C19 | CYP2C19 Supersomes, luciferin-H EGE luminescence, 30 min | inhibition, % at 5 µM | 96,000 compounds, 21% hits;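 active = CYP2C19 inhibition above a set limit at 5 µM in the primary screen, cut at about 50% in these data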
# CYP2C19 act: activators of human cytochrome P450 2C19 | P33261 | recombinant CYP2C19, luciferin-H EGE luminescence; hits give high values; 0 = fully inhibited enzyme, 1 = untreated enzyme | activation factor at 5 µM | 96,000 tested, under 10 active;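 active = activation factor of at least 2 at 5 µM in the primary screen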
# CYP2C9 act: CYP2C9 (human) activation | recombinant CYP2C9, luciferin-H conversion, luminescence; hits give high values; factor 1 = untreated enzyme, 0 = blocked | 96,000 compounds, 1.4% hits | P11712 | activation factor at 5 µM;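 active = activation factor of 2 or more for CYP2C9 at a 5 µM dose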
# Target sequence (P11712 whole entry, looked up): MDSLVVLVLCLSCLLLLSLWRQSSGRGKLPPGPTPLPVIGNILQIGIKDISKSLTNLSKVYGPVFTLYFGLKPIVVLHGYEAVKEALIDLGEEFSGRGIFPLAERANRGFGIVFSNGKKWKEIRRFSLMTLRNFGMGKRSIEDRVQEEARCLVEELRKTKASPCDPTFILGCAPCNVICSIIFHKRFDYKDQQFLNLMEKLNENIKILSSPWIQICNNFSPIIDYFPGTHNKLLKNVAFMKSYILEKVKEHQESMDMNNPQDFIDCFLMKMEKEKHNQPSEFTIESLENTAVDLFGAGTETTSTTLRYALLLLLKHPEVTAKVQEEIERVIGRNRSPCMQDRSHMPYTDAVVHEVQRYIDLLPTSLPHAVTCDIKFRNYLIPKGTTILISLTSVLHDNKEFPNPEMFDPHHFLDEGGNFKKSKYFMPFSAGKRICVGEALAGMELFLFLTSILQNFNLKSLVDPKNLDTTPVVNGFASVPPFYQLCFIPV
# CYP2C9 inhib: inhibitors of human CYP2C9; 96,000 compounds, 20% hits; P11712; CYP2C9 Supersomes, luciferin-H conversion, luminescence; AID 777; inhibition, % at 5 µM;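 active = blocking of liver enzyme CYP2C9 beyond about 50% at 5 µM, limit read from the data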
# Numbers stand for hits; 0 = inactive; - = no result shown.
SMILES,PLK1 PBD inh,PLK1 inh,CYP2C19 inhib,CYP2C19 act,CYP2C9 act,CYP2C9 inhib
COc1cccc(-c2nc(-c3ccccn3)no2)c1,0,0,75,0,0,0
CN(C)S(=O)(=O)n1ccnc1,0,0,0,0,0,0
Cn1c2ccc(Cl)cc2c2nc3ccccc3nc21,0,67,0,0,0,0
CC(C)CC(OC(=O)c1ccco1)C(=O)NCC1CCCO1 (stereo not given),0,0,0,0,0,0
Cc1c(C=O)c(C=O)c(C)n1Cc1ccccc1,0,0,62,0,0,0
Cc1cccc(NC(=O)CSc2nnc(-c3ccccc3)n2N)c1,0,0,0,0,0,0
Cc1ccc(NC(=O)c2c(C(F)(F)F)nn(C)c2Cl)cc1C,0,0,-,-,-,-
COc1ccc(C(CNC(=O)c2ccc3c(c2)C(=O)N(CCC(C)C)C3=O)N2CCOCC2)cc1 (stereo not given),0,0,88,0,0,88
COc1ccc(OC)c(C(c2nnnn2CCC(C)C)N2CCN(C(=O)c3ccco3)CC2)c1 (stereo not given),0,0,67,0,0,74
COc1ccccc1NC(=O)N(Cc1ccco1)Cc1cc2ccc(C)c(C)c2[nH]c1=O,0,0,0,0,0,64
O=C(C1CCCN1S(=O)(=O)c1cccc2cccnc12)N1CCc2ccccc21 (stereo not given),0,0,70,0,0,62
CCC(C)C1C(C#N)=C(N)Oc2n[nH]c(C)c21 (stereo not given),0,0,-,-,-,-
CCc1cc(=O)oc2cc(C)cc(O)c12,0,0,0,0,2.7,0
COc1cccc(-n2c(C)nn(C)c2=O)c1,0,0,0,0,0,0
COc1cccc(-n2c(SCC(=O)NCCc3ccccc3)nnc2-c2ccoc2C)c1,-,-,98.1,0,0,87.7
CC(C)CC(OC(=O)c1ccco1)C(=O)NC1CCCCC1 (stereo not given),0,0,83,0,0,87
O=S(=O)(Nc1ccc2c(c1)OCCO2)c1cccs1,0,0,0,0,0,0
Cc1ccc(OCc2nnc(SCC(=O)c3cccc([N+](=O)[O-])c3)n2C)cc1,0,0,0,0,0,0
CCOc1ccc(-c2nc(CSCC(=O)NC3CCCc4ccccc43)c(C)o2)cc1 (stereo not given),0,0,65.2,0,0,0
Cc1ccccc1NS(=O)(=O)c1ccc(F)cc1,0,0,95.7,0,0,63.5
Cc1cc(C)cc(OCC(=O)Nc2ccccc2C(=O)NCc2ccco2)c1,0,0,91,0,0,80
O=C(c1noc2c1CCCCC2)N1CCOCC1,-,-,0,0,0,58
Cc1nc(SCC(C)C)[nH]c(=O)c1Cc1ccccc1,-,-,58.6,0,0,0
CC1(C)CC2CC(C)(CN2C(=O)CCCN2C(=O)c3ccccc3C2=O)C1 (stereo not given),-,-,86,0,0,0
COc1ccccc1C(=O)Nn1c(C2CCC2)nc2ccccc2c1=O,0,0,54,0,0,95
SMILES,PLK1 PBD inh,PLK1 inh,CYP2C19 inhib,CYP2C19 act,CYP2C9 act,CYP2C9 inhib
COc1ccc(CC(=O)N2CCCC(C)C2)cc1 (stereo not given),0,0,0,0,0,0
CCCCCCn1c(N2CCC(C(N)=O)CC2)nc2c1c(=O)n(C)c(=O)n2C,0,0,0,0,0,0
COc1cc(C(=O)N/N=C/c2ccsc2C)cc(OC)c1OC,0,0,0,0,0,0
Cc1cc(Cl)ccc1OCC(=O)Nc1nc(-c2cccs2)cs1,0,0,0,0,0,56
CC(Sc1nnc(N)s1)c1ccccc1Cl (stereo not given),0,0,96,0,0,51
CC1CN(C(=O)c2cc3c(=O)n4ccccc4nc3s2)CC(C)O1 (stereo not given),-,-,0,0,0,0
CCCN(CCC)CCNC(=O)C1c2ccccc2C(=O)N(CCOC)C1c1ccc(F)cc1 (stereo not given),0,0,0,0,0,0
O=C(NC(=O)N1CCN(c2ccccc2F)CC1)c1ccccc1,0,0,60,0,0,0
O=C(COc1ccc(Cl)cc1)Nc1ccc(C(=O)NCc2cccnc2)cc1,0,0,0,0,0,0
Cc1ccccc1CS(=O)(=O)c1cnc2ccccc2n1,0,0,93,0,2.3,0
Cc1ccc(-c2cc(C(=O)NCc3ccco3)c3ccccc3n2)s1,0,0,0,0,0,0
COc1cccc(N2CCN(C(=O)c3[nH]c(C)c(C(C)=O)c3C)CC2)c1,0,0,0,0,0,0
Cc1cccc2sc(NC(=O)CCNS(=O)(=O)c3cccs3)nc12,0,0,82,0,0,78
Cc1cccc(-n2nnnc2SCn2nnc3ccccc3c2=O)c1,0,0,-,-,-,-
COc1ccc(NC(=O)CSc2nc3ccccc3c(=O)n2CCC(=O)N2CCCCC2)cc1,0,0,-,-,-,-
Cc1cc(C)c2c(n1)nn1c(N3CCN(Cc4ccccc4)CC3)cc(C)nc21,-,-,0,0,0,0
CCN1CCN(c2ncc3c(n2)CC(c2cc(OC)c(OC)c(OC)c2)CC3=O)CC1 (stereo not given),0,0,0,0,0,0
CN(/N=C/c1ccncc1)C1=NS(=O)(=O)c2ccccc21,0,0,55,0,0,0
C/C(N)=C(/C#N)C(=O)CSc1nnnn1-c1ccc(C)cc1C,0,0,100.4,0,0,0
CC1=CC(C)(C)N(C(=O)c2ccc(F)cc2)c2cc3c(cc21)OCO3,0,0,95,0,0,97
COc1cc(OC)cc(-c2nnc(SCC(=O)N(Cc3ccccc3)C(C)(C)C)o2)c1,0,0,78,0,0,0
O=Cc1ccccc1OCCOc1ccccc1C=O,0,0,-,-,-,-
Clc1ccc(CSc2nnc(-c3c[nH]c4ccccc34)o2)cc1,0,0,0,0,0,0
CCOc1ccc(N=Nc2c(=O)[nH]n3c(=O)cc(C)[nH]c23)cc1,0,0,63,0,0,0
Cc1cccc(Sc2nc(-c3ccccc3)ccc2C#N)c1,0,0,0,0,0,0
COc1cccc2c(=O)c(C/C=C(/C)Cl)c(C)[nH]c12,0,0,84,0,0,0
COc1ccc(CNc2ncnc(N)n2)cc1,0,0,0,0,0,0
C=CCc1cccc2cc(C(=O)OCC(=O)c3ccccc3)c(=O)oc12,0,0,0,0,2.9,0
